From PubChem BioAssay (NCATS)
Several values for one entry are separate records, joined by “and”; a condition that tells them apart may be missing. Identical values can stand only once. Records with an inconclusive call do not appear. Where a call stands in place of a potency, no number is given. Activity calls are given as the source filed them. Calls come from the whole dose curve; as a rule, active = well fitted cell-killing curve with a large enough effect; inconclusive = small, poorly fitted or top-dose-only effect; inactive = flat fitted curve, though single readings scatter.

Assay: qHTS of pediatric cancer cell lines to identify multiple opportunities for drug repurposing: Primary screen for RD cells (AID 1347104); note: nearly all actives have a fitted effect of over 55% in size
Details: RD rhabdomyosarcoma viability, CellTiter-Glo luminescence, 48 h; series mostly up to 46 µM
Source text: Drug repurposing or repositioning has been offered as a strategy for drug development in oncology programs. This approach has special potential for childhood cancers and other rare or orphan diseases, where the expected return on new drug development has been a disincentive to pharmaceuticals. […] In this project we exploit the poly-pharmacology of drugs to discover new indications via phenotypic screening of a panel of 19 well-characterized cell lines derived from solid tumors seen in children and adolescents. The goal is to identify approved drugs with previously unrecognized anticancer properties that has the potential to reveal new mechanisms and biological processes involved in carcinogenesis or drug resistance. We employed a titration-based paradigm (quantitative high-throughput screening or qHTS), where all compounds were tested at multiple concentrations for their effect on cell viability. Concentration-response curves (CRCs) were derived directly from the primary screen, and both potency and efficacy values were used to identify compounds with robust bioactivity profiles. We screened the NIH Chemical Genomics Center (NCGC) Pharmaceutical Collection (NPC) and Mechanism Interrogation Plate (MIPE) small molecule collections of approved and investigational compounds against these cell lines; and measured metabolically active cells after 48 hours of compound treatment as a proxy for cell viability. […] Assay Submitter: Nathalia J. Martinez, National Center for Advancing Translational Sciences, National Institutes of Health, Rockville, MD, USA; email: natalia.martinez@nih.gov Shen, M et al. Quantitative high-throughput phenotypic screening of pediatric cancer cell lines identifies multiple opportunities for drug repurposing. Oncotarget 2017 Dec 19;9(4):4758-4772. PMID 29435139.
The cells were obtained from University of North Carolina (UNC), Pediatric Preclinical Testing Program (PPT), and Coriell Institute (CI). qHTS cell viability assay: Cells were assayed in growth media at a density of 500-1,000 cells/well. Five microliters of cells were dispensed into 1,536-well, white, solid-bottom, TC-treated plates (Greiner Bio One) using a multidrop dispenser and incubated at 37 degrees C, 5% CO2, under a humidified atmosphere for 5 hours. Twenty-three nanoliters of compounds and controls (neutral control DMSO or positive control bortezomib at final concentration of 2.3 µM) were subsequently transferred by Kalypsys pintool. For primary screens, the MIPE collection was tested at 11-point dilutions (final concentrations range from 0.78 nM to 46 µM) and the NPC collection at 8-point dilutions (final concentrations range from 0.59 nM to 46 µM). Compounds tested in follow-up screens were assayed at 11-point dilutions. Cells were incubated for 48 hours, followed by addition of 3 µL of CellTiter-Glo (Promega). After a 15 min incubation at room temperature, samples were analyzed for luminescence intensity using a ViewLux High-throughput CCD imager equipped with clear filters.
Potency is the fitted concentration of half-maximal effect.

Row | Structure (SMILES) | Potency
1 | Cc1cccc(C)c1NC1=NCCCS1 | inactive
2 | NCCc1cc(O)c(O)cc1O | inactive
3 | Cn1cc(C2=C(c3cn(C4CCN(Cc5ccccn5)CC4)c4ccccc34)C(=O)NC2=O)c2ccccc21 | inactive
4 | CCOP(=S)(OCC)Oc1cc(C)nc(C(C)C)n1 | inactive
5 | Clc1cccc(N2CCNCC2)c1 | inactive
6 | C=CCN1CC[C@]23c4c5ccc(O)c4O[C@H]2C(=O)CC[C@@]3(O)[C@H]1C5 | inactive
7 | c1ccc2c(c1)Nc1ccccc1S2 | inactive
8 | Cn1c(CCCC(=O)O)nc2cc(N(CCCl)CCCl)ccc21 | inactive
9 | CCCN1CCC[C@@H]2Cc3nc(N)ncc3C[C@H]21 | inactive
10 | CCN(CC)CCOC(=O)C(O)(c1ccccc1)c1ccccc1 | inactive
11 | N[C@@H]1C[C@H]1c1ccccc1 | inactive
12 | CC(=O)[C@H]1CC[C@H]2[C@@H]3CC[C@H]4C[C@](C)(O)CC[C@]4(C)[C@H]3CC[C@]12C | inactive
13 | CCCN1CCC[C@@H]2Cc3[nH]ncc3C[C@H]21 | inactive
14 | CC(=O)[C@H]1CC[C@H]2[C@@H]3CC[C@H]4C[C@H](O)CC[C@]4(C)[C@H]3C(=O)C[C@]12C | inactive
15 | Clc1ccc(CCC(Cn2ccnc2)Sc2c(Cl)cccc2Cl)cc1 (stereo not given) | 37.2 µM (active)
16 | COc1ccc2c(c1OC)CN1CCc3cc4c(cc3C1C2)OCO4 (stereo not given) | inactive
17 | C[C@]12C/C(=C/O)C(=O)C[C@@H]1CC[C@@H]1[C@@H]2CC[C@@]2(C)[C@H]1CC[C@]2(C)O | inactive
18 | c1ccc(C2CC2)c(OCC2=NCCN2)c1 | inactive
19 | N[C@@H](Cc1ccc(N(CCCl)CCCl)cc1)C(=O)O | inactive
20 | Oc1ccccc1-c1ccccc1 | inactive

Row | Structure (SMILES) | Potency
21 | C=C1C[C@@H]2[C@H](CC[C@]3(C)C(=O)CC[C@@H]23)[C@@]2(C)C=CC(=O)C=C12 | inactive
22 | O=C1NCN(c2ccccc2)C12CCN(CC1COc3ccccc3O1)CC2 (stereo not given) | inactive
23 | OCCOc1ccccc1 | inactive
24 | CC(CCc1ccccc1)NC(C)C(O)c1ccc(O)cc1 (stereo not given) | inactive
25 | CCN(CC)C(=O)N[C@@H]1C=C2c3cccc4[nH]cc(c34)C[C@@H]2N(C)C1 | inactive
26 | Fc1ccc(C(OCCN2CCN(CCCc3ccccc3)CC2)c2ccc(F)cc2)cc1 | 26.4 µM (active) and 23.7 µM (active)
27 | CC1OC(C)OC(C)O1 (stereo not given) | inactive
28 | N#CC(C#N)=Cc1ccc(O)c(O)c1 | inactive
29 | COC1(CS(=O)c2ccccc2)CCN(CCc2c[nH]c3ccc(F)cc23)CC1 (stereo not given) | inactive
30 | CC(=O)Nc1cc([As](=O)(O)O)ccc1O | inactive
31 | CC(C)(N)Cc1ccc(Cl)cc1 | inactive
32 | C[C@]12CCC(=O)C(O)=C1CC[C@@H]1[C@@H]2CC[C@]2(C)C(=O)CC[C@@H]12 | inactive
33 | CCN(CC)CCN1C(=O)CN=C(c2ccccc2F)c2cc(Cl)ccc21 | inactive
34 | CCCC(C)(COC(N)=O)COC(=O)NC(C)C (stereo not given) | inactive
35 | CN(C)CCc1ccc(O)cc1 | inactive
36 | CCN(C(C)=O)c1cccc(-c2ccnc3c(C#N)cnn23)c1 | inactive
37 | Cc1ccc2c(c1)C1CN(C)CCC1N2 (stereo not given) | inactive
38 | O=C1CC[C@@]2(O)[C@H]3Cc4ccc(O)c5c4[C@@]2(CCN3CC2CC2)[C@H]1O5 | inactive
39 | Nc1ccncc1 | inactive
40 | CC(C)CC(N(C)C)C1(c2ccc(Cl)cc2)CCC1 (stereo not given) | inactive
